The source made the active and inactive calls. Entries that show only a call come without a potency. The call rests on the fitted dose curve; in most records, active means well fitted activation curve with a large enough effect; inconclusive means small, poorly fitted or top-dose-only effect; inactive means no such curve, though single readings can be large or run the other way.
Each compound was assayed against Cytochrome P450 3A4 (Homo sapiens) (UniProt P08684) (assay: qHTS Assay for Activators of Cytochrome P450 3A4 (AID 885; further: nearly all actives have a fitted effect of over 65% in size)). Settings: recombinant CYP3A4, Luciferin-PPXE luminescence, 60 min; series mostly up to 57.1 µM.
Method in brief: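 Human CYP3A4 dealkylates Luciferin-PPXE to luciferin, which luciferase detection converts to light. Substrate was at its KM (25uM), buffer 200mM KPO4, reaction 60 min at RT.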

Cytochrome P450 3A4 (Homo sapiens), sequence (P08684 whole entry, looked up): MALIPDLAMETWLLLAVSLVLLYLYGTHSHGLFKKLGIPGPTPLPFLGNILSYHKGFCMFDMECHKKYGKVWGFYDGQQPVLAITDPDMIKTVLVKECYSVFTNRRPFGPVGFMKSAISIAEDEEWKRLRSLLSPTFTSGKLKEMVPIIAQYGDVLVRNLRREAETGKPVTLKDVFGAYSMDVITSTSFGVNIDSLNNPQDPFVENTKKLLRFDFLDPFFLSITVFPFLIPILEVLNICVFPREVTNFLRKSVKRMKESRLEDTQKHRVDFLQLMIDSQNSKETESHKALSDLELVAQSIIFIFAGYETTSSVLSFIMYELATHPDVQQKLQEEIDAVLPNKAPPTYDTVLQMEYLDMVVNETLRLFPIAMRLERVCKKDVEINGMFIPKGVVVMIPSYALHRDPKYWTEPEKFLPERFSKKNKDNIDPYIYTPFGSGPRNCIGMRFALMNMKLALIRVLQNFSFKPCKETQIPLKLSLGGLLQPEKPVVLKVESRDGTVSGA

Structure (SMILES) | Potency
COC(=O)[C@@]1(Cc2ccc(F)cc2)[C@@H]2C(=CC(=O)[C@H]2CC(=O)C(=O)N(C)C)CN1C(=O)c1ccccc1 | inactive
C/C(=C\C1CCCCC1)C(NC(=O)c1ccc(C(F)(F)F)cc1)c1ccc(-c2ccccc2)cc1 (stereo not given) | inactive
CCc1c2c(nc3ccc(OC)cc13)COC2 | inactive
CC1(C)C(=O)C(c2ccccc2)=C2CN3C(=O)N(CCc4ccccc4)C(=O)C3(Cc3ccccc3)C=C21 (stereo not given) | inactive
C[C@H](CO)NC(=O)[C@@H]1C[C@H]1[C@@H](NP(=O)(c1ccccc1)c1ccccc1)c1ccccc1 | inactive
COC(=O)[C@@]1(Cc2ccc(F)cc2)[C@H]2c3cc(C(=O)N(C)C)n(Cc4c(CO)[nH]cc(C)c4=O)c3C[C@H]2CN1C(=O)c1ccccc1 | inactive
C[C@@]1(C(NC(=O)c2cccs2)c2ccc(-c3ccccc3)cc2)C[C@H]1C1CCCCC1 (stereo not given in full) | inactive
COC(=O)[C@@]1(Cc2ccc(OC)cc2)[C@H]2c3cc(C(=O)N4CCCC4)n(Cc4ccc(Cl)c(C(F)(F)F)c4)c3C[C@H]2CN1C(=O)c1ccccc1 | inactive
CCC/C=C(\CCC)C(NC(=O)c1ccc(C(F)(F)F)cc1)c1ccc(C(F)(F)F)cc1 (stereo not given) | inactive
C[C@@H](C(=O)NCc1nc2ccccc2[nH]1)[C@@H]1C[C@@]1(C)[C@@H](NC(=O)OCc1ccccc1)c1ccccc1 | inactive
C[C@@]1(C(NC(=O)Cc2ccccc2)c2ccc(-c3ccccc3)cc2)C[C@H]1C1CCCCC1 (stereo not given in full) | inactive
C[C@@H](C(=O)O)[C@@H]1C[C@@]1(C)[C@@H](NC(=O)OCc1ccccc1)c1ccccc1 | inactive
CC(C)=C1C(=O)C(c2ccccc2)=C2CN3C(=O)N(CCc4ccccc4)C(=O)[C@]3(Cc3ccccc3)[C@H]21 | inactive
COC(=O)C1(CC(C)C)C=C2C(=C(C(C)C)C(=O)C2C)CN1 (stereo not given) | inactive
COC(=O)[C@H]1C[C@@H]1[C@H](NC(=O)Oc1ccc(F)cc1)c1ccccc1 | inactive
CCCC1(C(=O)OC)C=C2C(=C(C)C(=O)C2C)CN1 (stereo not given) | inactive
CCc1c2c(nc3cccc(C(C)C)c13)-c1cccc(=O)n1C2 | inactive
COC(=O)[C@@H]1C[C@H]1[C@@H](NC(=O)c1cc(C)nn1C)c1ccccc1 | inactive

Structure (SMILES) | Potency
C[C@@H](C(=O)Nc1ccc2ccccc2c1)[C@@H]1C[C@@]1(C)[C@@H](NC(=O)Oc1ccc(F)cc1)c1ccccc1 | inactive
COC(=O)[C@H]1C[C@@H]1[C@H](NC(=O)c1cnccn1)c1ccccc1 | inactive
C[C@@H](C(=O)Nc1ccc2ccccc2c1)[C@@H]1C[C@@]1(C)[C@@H](NC(=O)c1ccncc1Cl)c1ccccc1 | inactive
CCCC1(C(=O)OC)C=C2C(=C(C(C)C)C(=O)C2C)CN1 (stereo not given) | inactive
C#CCCCC(=O)Nc1ccccc1 | inactive
COC(=O)[C@@]1(Cc2ccc(F)cc2)[C@H]2c3cc(C(=O)N4CCCC4)n(Cc4ccc(Cl)c(C(F)(F)F)c4)c3C[C@H]2CN1C(=O)c1ccccc1 | inactive
CCCCCC1=C2CNC(C)(C(=O)OC)C=C2C(C)C1=O (stereo not given) | inactive
COC(=O)[C@@H]1C[C@H]1[C@@H](NC(=O)c1cc(C)on1)c1ccccc1 | inactive
COC(=O)[C@@]1(Cc2ccccc2)[C@H]2c3cc(C(=O)N4CCCC4)n(CCc4ccccn4)c3C[C@H]2CN1C(=O)c1ccccc1 | inactive
C[C@@H](C(=O)Nc1ccc2ccccc2c1)[C@H]1C[C@]1(C)[C@H](NS(=O)(=O)c1ccc(-c2ccccc2)cc1)c1ccccc1 | inactive
COC(=O)C1(Cc2ccccc2)C=C2C(=C(C)C(=O)C2C)CN1 (stereo not given) | inactive
C[C@H]1C2=C3C(CC[C@H]4C(OCc5ccc(F)cc5C(F)(F)F)OC[C@](C)([C@@H]34)N(C(=O)OC(C)(C)C)C2)C(CO)C1CO (stereo not given in full) | inactive
O=C(NCc1nc2ccccc2[nH]1)[C@H]1C[C@@H]1[C@H](NP(=O)(c1ccccc1)c1ccccc1)c1ccccc1 | inactive
CC[C@H]1C2=C3C(CC[C@H]4C(OCc5ccc(F)cc5C(F)(F)F)OC[C@](C)([C@@H]34)N(C(=O)OC(C)(C)C)C2)C(COC)C1COC (stereo not given in full) | inactive
CCCC/C=C/C(NC(=O)C(C)(C)C)c1ccccc1 (stereo not given) | inactive
COC(=O)[C@@H]1C[C@H]1[C@@H](NC(=O)c1cccnc1)c1ccccc1 | inactive
CCCC[C@H]1C[C@@H]1[C@@H]1N(P(=O)(c2ccccc2)c2ccccc2)C[C@@](O)(c2ccccc2)CC12CC2 | inactive
